Reference: the supplement of paper PMC10849652
Of roughly 8,800 targets only a part is listed; those with a hit were picked by preference. About 0.5% of all pairs of compound and target were hits. Values without a mark were called inactive.

Compound: Cc1sc2c(c1C)C(c1ccc(Cl)cc1)=N[C@@H](CC(=O)OC(C)(C)C)c1nnc(C)n1-2
Assay: log2 fold change, soluble protein after heating vs DMSO (PISA); higher = thermal stabilisation; K562 lysate, 10 uM; active = over 0.2 and 3.5 SD of the protein, either way, in both replicates (recomputed)
Summary of the method: (§1)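 Thermal stability, expressed as log-two fold change relative to solvent controls, is given from duplicates. Crude K562 extract in PBS pH 7.4 with 1 mM MgCl2, at 1 mg/mL protein, was treated with 10 μM compound for 30 min and heated in aliquots for 3 min across 48°C-58°C. After pooling, adjustment to 0.5% NP-40 at 4°C and centrifugation at 21,000xg for 90 min, supernatant protein was measured by TMTpro 16plex LC-MS/MS with channel sums equalised.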

Sequence of UniProt Q9BZL6 (Q9BZL6 whole entry, looked up): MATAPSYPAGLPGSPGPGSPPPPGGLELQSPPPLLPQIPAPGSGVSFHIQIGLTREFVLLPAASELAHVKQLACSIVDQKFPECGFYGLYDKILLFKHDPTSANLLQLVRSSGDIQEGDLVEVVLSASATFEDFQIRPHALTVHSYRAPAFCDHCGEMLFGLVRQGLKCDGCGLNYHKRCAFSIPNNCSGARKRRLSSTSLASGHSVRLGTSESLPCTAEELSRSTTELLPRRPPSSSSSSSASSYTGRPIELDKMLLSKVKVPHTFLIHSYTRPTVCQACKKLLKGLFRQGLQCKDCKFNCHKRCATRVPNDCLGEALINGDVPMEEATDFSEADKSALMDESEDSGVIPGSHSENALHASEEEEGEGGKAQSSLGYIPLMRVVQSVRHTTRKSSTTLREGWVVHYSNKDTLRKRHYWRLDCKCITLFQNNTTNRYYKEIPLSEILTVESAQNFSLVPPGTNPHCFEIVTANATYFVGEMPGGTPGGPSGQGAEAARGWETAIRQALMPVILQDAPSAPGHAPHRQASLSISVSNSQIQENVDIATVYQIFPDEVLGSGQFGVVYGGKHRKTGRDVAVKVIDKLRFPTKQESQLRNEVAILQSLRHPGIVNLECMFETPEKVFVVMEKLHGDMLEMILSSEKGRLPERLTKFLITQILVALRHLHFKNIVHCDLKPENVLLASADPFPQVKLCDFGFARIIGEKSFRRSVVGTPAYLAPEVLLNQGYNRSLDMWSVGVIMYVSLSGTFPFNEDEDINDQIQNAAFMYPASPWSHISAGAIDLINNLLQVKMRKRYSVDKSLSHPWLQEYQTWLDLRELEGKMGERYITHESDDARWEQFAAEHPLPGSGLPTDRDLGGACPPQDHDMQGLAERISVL
Sequence of UniProt Q96PU8 (Q96PU8 whole entry, looked up): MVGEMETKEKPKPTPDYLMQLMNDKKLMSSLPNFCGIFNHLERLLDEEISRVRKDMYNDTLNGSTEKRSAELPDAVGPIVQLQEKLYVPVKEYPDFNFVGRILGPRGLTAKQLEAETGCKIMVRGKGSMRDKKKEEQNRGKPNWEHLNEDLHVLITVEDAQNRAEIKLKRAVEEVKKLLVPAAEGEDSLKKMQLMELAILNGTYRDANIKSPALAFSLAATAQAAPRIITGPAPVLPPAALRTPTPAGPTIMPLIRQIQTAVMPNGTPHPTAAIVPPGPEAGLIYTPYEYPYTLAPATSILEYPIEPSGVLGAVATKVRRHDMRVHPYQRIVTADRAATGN
Sequence of UniProt Q8TCG2 (Q8TCG2 whole entry, looked up): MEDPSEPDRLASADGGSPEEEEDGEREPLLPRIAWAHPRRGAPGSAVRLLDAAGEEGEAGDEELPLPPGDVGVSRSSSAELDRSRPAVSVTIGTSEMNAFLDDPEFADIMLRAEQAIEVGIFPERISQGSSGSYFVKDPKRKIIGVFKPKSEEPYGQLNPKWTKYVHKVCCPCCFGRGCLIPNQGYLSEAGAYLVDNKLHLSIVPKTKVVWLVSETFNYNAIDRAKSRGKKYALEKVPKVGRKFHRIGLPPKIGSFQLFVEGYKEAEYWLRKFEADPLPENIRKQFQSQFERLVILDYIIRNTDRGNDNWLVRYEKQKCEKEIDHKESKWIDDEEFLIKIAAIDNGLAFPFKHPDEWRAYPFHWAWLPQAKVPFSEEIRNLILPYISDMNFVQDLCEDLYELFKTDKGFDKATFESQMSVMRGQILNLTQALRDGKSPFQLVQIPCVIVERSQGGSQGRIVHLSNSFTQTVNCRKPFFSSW
Sequence of UniProt Q9UBF8 (Q9UBF8 whole entry, looked up): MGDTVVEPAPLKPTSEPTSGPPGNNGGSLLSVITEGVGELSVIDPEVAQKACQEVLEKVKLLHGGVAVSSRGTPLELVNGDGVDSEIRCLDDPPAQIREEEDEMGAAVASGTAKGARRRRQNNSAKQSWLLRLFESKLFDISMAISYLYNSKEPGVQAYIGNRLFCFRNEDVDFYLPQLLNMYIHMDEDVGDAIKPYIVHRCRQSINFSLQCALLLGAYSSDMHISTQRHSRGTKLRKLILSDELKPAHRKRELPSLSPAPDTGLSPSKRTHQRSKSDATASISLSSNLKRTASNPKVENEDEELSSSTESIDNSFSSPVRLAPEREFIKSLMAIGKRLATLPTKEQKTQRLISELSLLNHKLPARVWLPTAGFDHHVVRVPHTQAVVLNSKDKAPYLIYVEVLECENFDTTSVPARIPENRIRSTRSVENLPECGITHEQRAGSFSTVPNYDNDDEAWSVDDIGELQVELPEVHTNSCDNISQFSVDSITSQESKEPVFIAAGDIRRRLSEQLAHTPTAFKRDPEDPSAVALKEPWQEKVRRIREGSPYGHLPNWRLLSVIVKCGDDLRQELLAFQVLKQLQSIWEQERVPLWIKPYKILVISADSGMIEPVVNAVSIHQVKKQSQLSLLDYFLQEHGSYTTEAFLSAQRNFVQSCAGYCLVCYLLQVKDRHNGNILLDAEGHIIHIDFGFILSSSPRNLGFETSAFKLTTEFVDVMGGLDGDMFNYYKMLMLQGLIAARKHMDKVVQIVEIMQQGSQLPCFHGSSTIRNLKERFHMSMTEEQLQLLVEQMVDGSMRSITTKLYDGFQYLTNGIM
Sequence of UniProt P05771 (P05771 whole entry, looked up): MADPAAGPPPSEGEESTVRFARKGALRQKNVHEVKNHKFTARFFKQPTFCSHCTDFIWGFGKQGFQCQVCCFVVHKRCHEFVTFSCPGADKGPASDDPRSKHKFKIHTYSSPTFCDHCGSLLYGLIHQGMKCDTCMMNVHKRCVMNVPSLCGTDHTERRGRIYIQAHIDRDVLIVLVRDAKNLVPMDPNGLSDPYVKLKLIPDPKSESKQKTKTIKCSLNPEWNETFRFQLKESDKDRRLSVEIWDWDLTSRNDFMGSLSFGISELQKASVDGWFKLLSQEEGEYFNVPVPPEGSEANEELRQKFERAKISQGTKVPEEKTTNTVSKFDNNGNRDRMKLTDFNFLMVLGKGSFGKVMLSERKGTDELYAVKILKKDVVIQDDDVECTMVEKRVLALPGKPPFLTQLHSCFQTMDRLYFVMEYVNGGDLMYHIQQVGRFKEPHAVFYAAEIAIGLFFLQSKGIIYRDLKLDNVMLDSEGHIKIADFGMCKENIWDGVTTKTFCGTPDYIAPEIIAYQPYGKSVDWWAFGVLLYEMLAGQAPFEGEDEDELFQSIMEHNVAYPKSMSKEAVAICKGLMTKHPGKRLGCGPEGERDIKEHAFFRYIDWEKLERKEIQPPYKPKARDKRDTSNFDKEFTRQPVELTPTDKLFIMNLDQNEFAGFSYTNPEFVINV
Sequence of UniProt O00625 (O00625 whole entry, looked up): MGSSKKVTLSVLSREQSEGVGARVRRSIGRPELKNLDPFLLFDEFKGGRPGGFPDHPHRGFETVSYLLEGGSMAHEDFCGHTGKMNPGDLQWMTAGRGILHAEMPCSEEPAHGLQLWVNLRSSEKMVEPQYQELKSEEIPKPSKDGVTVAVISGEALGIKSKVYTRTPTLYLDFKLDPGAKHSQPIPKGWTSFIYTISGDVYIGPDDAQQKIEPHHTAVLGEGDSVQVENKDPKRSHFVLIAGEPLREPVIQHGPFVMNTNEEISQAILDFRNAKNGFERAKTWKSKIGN
Sequence of UniProt Q9NY27 (Q9NY27 whole entry, looked up): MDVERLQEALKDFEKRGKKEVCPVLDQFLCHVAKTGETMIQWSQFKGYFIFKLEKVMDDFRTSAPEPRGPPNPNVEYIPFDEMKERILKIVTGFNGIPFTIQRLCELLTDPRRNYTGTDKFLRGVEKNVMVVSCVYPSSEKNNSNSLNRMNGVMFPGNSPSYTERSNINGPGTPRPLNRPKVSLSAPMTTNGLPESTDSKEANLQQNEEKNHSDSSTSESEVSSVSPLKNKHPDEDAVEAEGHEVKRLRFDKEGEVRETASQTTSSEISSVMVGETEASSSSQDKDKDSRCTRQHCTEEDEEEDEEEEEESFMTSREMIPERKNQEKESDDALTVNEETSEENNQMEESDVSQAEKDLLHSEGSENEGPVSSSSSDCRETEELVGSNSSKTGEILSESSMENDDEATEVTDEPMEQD
Sequence of UniProt Q15054 (Q15054 whole entry, looked up): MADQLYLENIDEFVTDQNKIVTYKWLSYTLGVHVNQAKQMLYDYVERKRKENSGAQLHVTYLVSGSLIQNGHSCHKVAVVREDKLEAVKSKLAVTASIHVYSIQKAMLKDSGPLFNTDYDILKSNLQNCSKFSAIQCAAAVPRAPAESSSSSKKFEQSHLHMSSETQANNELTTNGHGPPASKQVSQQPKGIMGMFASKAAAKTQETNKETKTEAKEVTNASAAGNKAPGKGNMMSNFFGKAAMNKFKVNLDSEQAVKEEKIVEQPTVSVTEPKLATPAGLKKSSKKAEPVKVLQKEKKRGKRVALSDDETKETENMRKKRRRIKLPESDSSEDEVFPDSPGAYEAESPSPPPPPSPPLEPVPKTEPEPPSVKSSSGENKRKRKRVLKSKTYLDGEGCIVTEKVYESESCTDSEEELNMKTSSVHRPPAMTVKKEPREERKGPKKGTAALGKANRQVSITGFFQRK
Sequence of UniProt P45877 (P45877 whole entry, looked up): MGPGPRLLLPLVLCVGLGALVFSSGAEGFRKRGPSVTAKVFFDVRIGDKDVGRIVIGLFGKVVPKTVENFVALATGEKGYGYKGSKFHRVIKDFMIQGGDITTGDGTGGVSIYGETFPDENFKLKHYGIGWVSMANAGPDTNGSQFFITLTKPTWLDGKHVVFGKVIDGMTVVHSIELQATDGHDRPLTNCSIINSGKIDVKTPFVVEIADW
Sequence of UniProt P78356 (P78356 whole entry, looked up): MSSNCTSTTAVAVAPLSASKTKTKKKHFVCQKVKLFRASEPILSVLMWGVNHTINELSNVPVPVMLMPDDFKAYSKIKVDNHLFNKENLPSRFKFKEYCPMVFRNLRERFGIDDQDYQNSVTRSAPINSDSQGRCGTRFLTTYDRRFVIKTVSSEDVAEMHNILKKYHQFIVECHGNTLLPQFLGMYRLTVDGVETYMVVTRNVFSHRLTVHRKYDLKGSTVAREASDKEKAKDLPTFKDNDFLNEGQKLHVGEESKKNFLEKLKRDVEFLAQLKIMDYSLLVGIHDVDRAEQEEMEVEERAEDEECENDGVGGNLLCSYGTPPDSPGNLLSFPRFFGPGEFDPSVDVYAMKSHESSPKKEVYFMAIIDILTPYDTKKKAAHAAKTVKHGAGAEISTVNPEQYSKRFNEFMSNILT

Row | Target | log2 fold change
1 | PIP4K2B (UniProt P78356) | 0.036
2 | PRKAR2A (UniProt P13861) | -0.011
3 | PCIF1 (UniProt Q9H4Z3) | 0.066
4 | PRMT5 (UniProt O14744) | -0.013
5 | PIK3R1 (UniProt P27986) | -0.024
6 | PFKFB4 (UniProt Q16877) | -0.053
7 | POLD3 (UniProt Q15054) | 0
8 | PI4KB (UniProt Q9UBF8) | -0.005
9 | PHKA1 (UniProt P46020) | -0.008
10 | PDCD10 (UniProt Q9BUL8) | -0.042
11 | PPFIA2 (UniProt O75334) | -0.016
12 | PLK1 (UniProt P53350) | -0.026
13 | PFKP (UniProt Q01813) | -0.031
14 | PDS5A (UniProt Q29RF7) | -0.011
15 | PLXNB2 (UniProt O15031) | 0.004
16 | PPIC (UniProt P45877) | 0.005
17 | PYURF (UniProt Q96I23) | 0.007
18 | PIK3CD (UniProt O00329) | -0.027
19 | PI4K2A (UniProt Q9BTU6) | -0.002
20 | QKI (UniProt Q96PU8) | 0.04

Row | Target | log2 fold change
21 | PFDN2 (UniProt Q9UHV9) | -0.008
22 | PRKAB2 (UniProt O43741) | -0.047
23 | PKP3 isoform 2 (UniProt Q9Y446) | 0.062
24 | PES1 (UniProt O00541) | 0.016
25 | PRIM2 (UniProt P49643) | 0.009
26 | PRKCB isoform 2 (UniProt P05771) | 0.07
27 | PPP2R5C isoform 2 (UniProt Q13362) | -0.136
28 | PPP4R2 (UniProt Q9NY27) | -0.026
29 | POGK (UniProt Q9P215) | 0.016
30 | PIK3C3 (UniProt Q8NEB9) | -0.014
31 | PI4K2B (UniProt Q8TCG2) | 0.068
32 | PPP2R3C (UniProt Q969Q6) | -0.052
33 | PDE4DIP isoform 4 (UniProt Q5VU43) | -0.016
34 | PIR (UniProt O00625) | 0.009
35 | PRKD2 isoform 3 (UniProt Q9BZL6) | 0.02
36 | PPME1 isoform 4 (UniProt Q9Y570) | 0.021
37 | PHKB isoform 3 (UniProt Q93100) | -0.012
38 | PUS3 (UniProt Q9BZE2) | 0.082
39 | PRC1 (UniProt O43663) | 0.03

Compound: c1ccc([C@@H]2C[C@H]2NC2CCNCC2)cc1
Assay: as above
Summary of the method: as §1

Row | Target | log2 fold change
40 | PIP4K2B (UniProt P78356) | -0.108
41 | PRKAR2A (UniProt P13861) | 0.027
42 | PCIF1 (UniProt Q9H4Z3) | -0.111
43 | PRMT5 (UniProt O14744) | 0.002
44 | PIK3R1 (UniProt P27986) | -0.007
45 | PFKFB4 (UniProt Q16877) | -0.007
46 | POLD3 (UniProt Q15054) | 0.034
47 | PI4KB (UniProt Q9UBF8) | 0.002
48 | PHKA1 (UniProt P46020) | 0.001
49 | PDCD10 (UniProt Q9BUL8) | -0.064
50 | PPFIA2 (UniProt O75334) | -0.132
51 | PLK1 (UniProt P53350) | 0.084
52 | PFKP (UniProt Q01813) | 0.027
53 | PDS5A (UniProt Q29RF7) | 0.019
54 | PLXNB2 (UniProt O15031) | -0.024
55 | PPIC (UniProt P45877) | 0.055
56 | PYURF (UniProt Q96I23) | -0.091
57 | PIK3CD (UniProt O00329) | 0.043
58 | PI4K2A (UniProt Q9BTU6) | 0.001
59 | QKI (UniProt Q96PU8) | -0.034

Row | Target | log2 fold change
60 | PFDN2 (UniProt Q9UHV9) | 0.063
61 | PRKAB2 (UniProt O43741) | -0.418
62 | PKP3 isoform 2 (UniProt Q9Y446) | -0.004
63 | PES1 (UniProt O00541) | 0.02
64 | PRIM2 (UniProt P49643) | 0.028
65 | PRKCB isoform 2 (UniProt P05771) | -0.005
66 | PPP2R5C isoform 2 (UniProt Q13362) | 0.026
67 | PPP4R2 (UniProt Q9NY27) | -0.009
68 | POGK (UniProt Q9P215) | -0.068
69 | PIK3C3 (UniProt Q8NEB9) | -0.114
70 | PI4K2B (UniProt Q8TCG2) | 0.077
71 | PPP2R3C (UniProt Q969Q6) | 0.059
72 | PDE4DIP isoform 4 (UniProt Q5VU43) | -0.015
73 | PIR (UniProt O00625) | 0.06
74 | PRKD2 isoform 3 (UniProt Q9BZL6) | 0.104
75 | PPME1 isoform 4 (UniProt Q9Y570) | 0.007
76 | PHKB isoform 3 (UniProt Q93100) | -0.066
77 | PUS3 (UniProt Q9BZE2) | 0.135
78 | PRC1 (UniProt O43663) | 0.043
